Experimental data published in PubChem BioAssay AID504660 (National Center for Advancing Translational Sciences (NCATS), 2011).
Values joined by “and” are separate entries in the source; they are usually repeats but may differ in a detail not shown here. Equal values may be shown once. The whole screen tested about 360,000 compounds, of which about 3,700 (1%) were called active. Rule as the data show it: active = activation above about 30%; inactive = the rest. The list comes from a sample in which actives are over-represented; it also holds similar structures and randomly drawn compounds. Where a structure was tested more than once in an assay, its records may differ in their call.

target: D(1A) dopamine receptor (Homo sapiens) (UniProt P21728); test: Allosteric Agonists of the Human D1 Dopamine Receptor: qHTS; details: HEK293 T-REx D1 cells, calcium flux, agonist mode; at 2 µM; stronger effect = higher value; also: 0% is about no effect
Summary of the method: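 Agonism was scored from calcium flux recorded over 180 s (1 read/s) after pintool compound addition, following a 10-cycle baseline. Cells were inducible force-coupled HEK293 TREx D1, plated overnight at 30 C and loaded with no-wash calcium dye.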

Sequence of D(1A) dopamine receptor (Homo sapiens) (P21728 whole entry, looked up): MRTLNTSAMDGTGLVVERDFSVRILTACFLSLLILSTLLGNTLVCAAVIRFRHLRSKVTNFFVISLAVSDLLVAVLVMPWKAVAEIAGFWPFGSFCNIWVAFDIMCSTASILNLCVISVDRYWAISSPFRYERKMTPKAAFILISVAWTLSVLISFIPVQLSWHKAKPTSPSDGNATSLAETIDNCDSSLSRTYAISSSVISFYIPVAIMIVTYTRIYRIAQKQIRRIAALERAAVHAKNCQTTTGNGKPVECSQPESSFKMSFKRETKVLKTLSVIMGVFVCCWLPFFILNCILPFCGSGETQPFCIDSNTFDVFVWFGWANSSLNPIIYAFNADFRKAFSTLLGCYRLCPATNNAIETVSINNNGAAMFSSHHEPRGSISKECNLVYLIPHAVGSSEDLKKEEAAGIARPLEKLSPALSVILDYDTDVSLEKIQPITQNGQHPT

| Structure (SMILES) | activation |
| --- | --- |
| COc1cc(CNCc2cccs2)cc(Br)c1OC | 2.66% (inactive) |
| Cc1c(NC(=O)CCCOc2ccccc2)cccc1[N+](=O)[O-] | 0.0331% (inactive) |
| COc1ccc(C(=O)N2CCC(c3nc4ccccc4o3)CC2)cc1 | 0.0167% (inactive) |
| Cc1ccc(C(=O)Nc2sc(Cc3ccc4c(c3)OCO4)c(C)c2C(N)=O)cc1 | -1% (inactive) |
| C/C(=C/c1ccccc1)C(=O)N1CCN(c2ccccc2)CC1 | 0.356% (inactive) |
| COc1cccc(C(=O)NNC(=O)/C=C/c2ccccc2)c1 | 1.13% (inactive) |
| CCc1ccc(-c2nn(-c3ccccc3)cc2CSC(=N)N)cc1 | 47.5% (active) |
| Cc1ccc2c(=O)oc(N(C)C)nc2c1 | 1.52% (inactive) |
| Cc1ccccc1CNC(=O)CCCn1nc(C)c2sc3ccccc3c2c1=O | 5.39% (inactive) |
| COc1cc(NC(=O)NCC2CCN(Cc3ccc(C)cc3)CC2)cc(OC)c1OC | 2.18% (inactive) and 0.967% (inactive) |
| CCCN1C(=O)C(Cc2nc3ccccc3c(=O)n2-c2ccccc2)c2cc(C)ccc21 (configuration not stated) | 5.26% (inactive) and 5.84% (inactive) |
| O=C(CSc1ncc(CO)n1Cc1ccc(Cl)cc1)NCc1ccc(F)cc1 | -0.41% (inactive) |
| O=C(/C=C/c1cn(CC(O)CN2CCc3ccccc32)c2ccccc12)c1ccc(Br)cc1 (configuration not stated) | 11.4% (inactive) |
| COc1ccc(Nc2cc(C(=O)NCCCN(C)c3ccccc3)c3ccccc3n2)c(OC)c1 | 1.01% (inactive) |
| CCc1ccc(Nc2nn3c(=O)c4cc5c(cc4nc3s2)OCO5)cc1 | 0.763% (inactive) |
| CCc1nn(CC(=O)N2CCN(c3cccc(C(F)(F)F)c3)CC2)c(=O)c2cc3occc3n12 | -1.81% (inactive) |
| CCCCCCc1cc2cc(-c3nnc(-c4ccccc4)o3)c(=O)oc2cc1O | 297% (active) |
| COC1=C/C(=C/c2c(N)n3nc(CC(=O)N4CCOCC4)sc3nc2=O)C=CC1=O | 8.23% (inactive) |
| OC(CNCC1CCCO1)Cn1c2ccc(Br)cc2c2cc(Br)ccc21 (configuration not stated) | 38.5% (active) |

| Structure (SMILES) | activation |
| --- | --- |
| COc1ccc(CCn2cc3c(c2-c2ccc(Br)cc2)c(=O)n(C)c(=O)n3C)cc1OC | 0.633% (inactive) |
| O=C(NCc1ccccc1)c1cc(-c2cccc(Cl)c2)on1 | 3.77% (inactive) |
| O=[S+]([O-])(c1ccc(OC(F)(F)F)cc1)N1CCN([S+](=O)([O-])c2ccc3c(c2)OCCO3)CC1 | 4.97% (inactive) |
| O=S(=O)(c1ccc2c(c1)OCCO2)N1CCN(S(=O)(=O)c2cc(F)ccc2F)CC1 | 6.6% (inactive) |
| CS(=O)(=O)c1ccc(-c2nnc(NC(=O)c3ccc4c(c3)OCCO4)o2)cc1 | 2.14% (inactive) |
| O=C(CSc1ccc([N+](=O)[O-])cn1)Nc1ccc(N2CCOCC2)cc1 | 0.916% (inactive) |
| Cc1cc(NC(=O)C2CCC(CNS(=O)(=O)c3ccc(Br)s3)CC2)ccc1Br (configuration not stated) | 9.94% (inactive) |
| Cc1csc2nc(COC(=O)c3ccccc3NC(=O)c3ccccc3Cl)cc(=O)n12 | 3.01% (inactive) |
| COc1cc(CNC2CCCC2)c(Br)cc1OCc1ccccc1 | 42.3% (active) |
| CCc1nc2c(cnn2-c2ccc(C)cc2)c(=O)n1-c1ccc(C)cc1 | 5.84% (inactive) |
| O=C(NCC(c1ccc2c(c1)OCO2)N1CCN(c2ccccc2)CC1)C(=O)Nc1ccccc1F (configuration not stated) | 1.27% (inactive) |
| CCCCC(=O)NNC(=S)NC(=O)C(c1ccccc1)c1ccccc1 | 179% (active) |
| Cc1ccc(CNC(=O)Cn2c(=O)ccc3cc(S(=O)(=O)N4CCCC4)ccc32)cc1 | -0.173% (inactive) |
| COc1cc(NC(=O)c2ccccc2NS(=O)(=O)c2ccc(Cl)s2)cc(OC)c1 | 32.7% (active) |
| CCOc1ccc(CCNC(=O)c2c(C)oc3ncn(C)c(=O)c23)cc1 | 0.93% (inactive) |
| CCC(=O)N1CCc2cc(S(=O)(=O)NC(Cc3ccccc3)C(=O)NCc3ccccc3)ccc21 (configuration not stated) | 0.429% (inactive) |
| Cc1cccc(NC(=S)NCCc2ccc(F)cc2)c1C | 0.43% (inactive) |
| COc1cc(OC)c(-n2cc(-c3ccc(Cl)cc3)[nH]c2=O)cc1Cl | 87.1% (active) |
| COc1ccc(Cl)cc1NC(=O)CSc1nc(=O)[nH]c2c1CCCC2 | 6.85% (inactive) |

| Structure (SMILES) | activation |
| --- | --- |
| O=C(O)CCS(=O)(=O)c1ccc(-c2ccccc2)cc1 | -0.731% (inactive) |
| COc1ccccc1CNC(=O)C(=O)NCC(c1cccs1)S(=O)(=O)c1cccs1 (configuration not stated) | 7.48% (inactive) |
| CSc1ccccc1-c1nnc(NC(=O)c2ccc3c(c2)OCCO3)o1 | 0.0799% (inactive) |
| Cc1c(CCOC(=O)c2cc([N+](=O)[O-])ccc2Cl)sc[n+]1CCCCS(=O)(=O)[O-] | 2.52% (inactive) |
| Cc1cc(C)c(-c2n[nH]c3c2C(c2ccccc2F)N(CCO)C3=O)c(O)c1 (configuration not stated) | -0.0969% (inactive) |
| CN(Cc1nc2ccccc2c(=O)[nH]1)Cc1cc(=O)oc2ccc3ccccc3c12 | -0.344% (inactive) |
| Cc1cc(=O)c2cc(C(=O)Nc3cccc(C)c3C)ccc2[nH]1 | -0.195% (inactive) |
| O=C(NC1CC(=O)N(c2ccc(F)cc2)C1)c1cccs1 (configuration not stated) | 1.75% (inactive) |
| Cc1ccc(C)c(NC(=O)Cn2ccn(-c3ccc(F)cc3)c(=O)c2=O)c1 | 10.6% (inactive) |
| CCOCCCNC(=O)c1ccc2nc(CCc3ccccc3)oc2c1 | 0.808% (inactive) |
| COCCn1cnc2c1c(=O)n(CC(=O)NN)c(=O)n2Cc1ccccc1 | 1.04% (inactive) |
| S=C(Nc1ccc(Br)cc1Cl)NC1CCN(Cc2ccccc2)CC1 | 30.9% (active) |
| O=C(NCCCCc1ccccc1)C1CC(c2ccc([N+](=O)[O-])cc2)=NO1 (configuration not stated) | 7.04% (inactive) |
| COc1ccccc1OCCNCC(O)COc1cccc2[nH]c3ccccc3c12 (configuration not stated) | 17.7% (inactive) and 34% (active) |
| N=c1n(CCc2ccccc2)c2ccccc2n1Cc1ccccc1F | 100% (active) |
| C=CCOc1cccc(C2C(C(=O)c3ccc(C)o3)=C(O)C(=O)N2c2nnc(C)s2)c1 (configuration not stated) | 29.7% (inactive) |
| CCc1c(C)sc(NC(=O)c2cccs2)c1C(N)=O | 0.933% (inactive) |
| COc1ccccc1C(=O)Nc1c(C(=O)N(C)Cc2ccccc2)sc2nc(C)c(Cl)c(C)c12 | 1.11% (inactive) |
| COc1cc(NC(=O)Cn2c(=O)n(Cc3ccco3)c(=O)c3oc4ccccc4c32)cc(OC)c1 | -0.131% (inactive) |
